An excerpt weighted towards active compounds, which were near 5.7% of everything screened.
hgDAF12 agonist: activates the H. glycines DAF-12 receptor ligand-binding domain. activation, % at 6.8 µM. AID 687014. HEK293 GAL4-hgDAF12 UAS-luciferase reporter, agonist luminescence; normalized to butyrate control. actives 1.8% (n = 370,000);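 active = activation above a cutoff set at the mean of all screened compounds plus 3 SD, cut at about 10% in these data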;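 also: 0% = DMSO wells and 100% = sodium butyrate wells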
hcDAF-12 act: H. contortus DAF-12 activation, primary screen | HEK293 hcDAF-12 lit1-tk-luc reporter, luminescence; 0% DMSO, 100% Δ7-dafachronic acid | activation, % at 6.8 µM | actives 1.4% (n = 370,000);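 active = activation above the mean of all tested compounds plus 3 SD, cut at about 5.5% in these data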;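 also: 100% = response to 3 µM Δ7-dafachronic acid high control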
DAX1 inh-1: inhibits human nuclear receptor DAX1; P51843; HEK293 Gal4-DAX1 luciferase reporter, luminescence; inhibition, % at 6.75 µM; actives 0.99% (n = 340,000);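 active = inhibition above the mean over all tested compounds plus 3 SD, cut at about 4.2% in these data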;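 also: 0% = DAX1-transfected cells with DMSO and 100% = empty-vector control cells with DMSO; inhibition shows as a rise in luminescence from relieved DAX1 repression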
ssDAF-12 act: activates DAF-12 receptor from parasite S. stercoralis; activation, % at 6.8 µM; HEK293 ssDAF-12/GRIP1 lit1-tk-luc reporter, luminescence; % of 3 µM dafachronic acid response; actives 1% (n = 370,000);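 active = activation above the mean over all tested compounds plus 3 SD, cut at about 0.9% in these data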;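 also: 0% = DMSO-only wells and 100% = 3 µM delta7-dafachronic acid wells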
DAX1 inh-2: inhibitors of DAX1 repression of SF-1 activated StAR promoter. HEK293T StAR-luciferase reporter, SF-1/DAX-1 repression relief. inhibition, % at 6.8 µM. actives 1.1% (n = 370,000);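 active = inhibition above the mean over all tested compounds plus 3 SD, cut at about 3.6% in these data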;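 also: 0% = DAX-1 cells with DMSO and 100% = cells lacking DAX-1 with DMSO; higher inhibition means more luminescence from relief of DAX-1 repression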
AHR act: activates the human aryl hydrocarbon receptor; activation, % at 5 µM; actives 2.5% (n = 320,000); AHR-responsive luciferase reporter cells, luminescence; in the data active = activation above about 47%;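 also: 0% = vehicle wells and 100% = reference agonist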
Target sequence (P35869 whole entry, looked up): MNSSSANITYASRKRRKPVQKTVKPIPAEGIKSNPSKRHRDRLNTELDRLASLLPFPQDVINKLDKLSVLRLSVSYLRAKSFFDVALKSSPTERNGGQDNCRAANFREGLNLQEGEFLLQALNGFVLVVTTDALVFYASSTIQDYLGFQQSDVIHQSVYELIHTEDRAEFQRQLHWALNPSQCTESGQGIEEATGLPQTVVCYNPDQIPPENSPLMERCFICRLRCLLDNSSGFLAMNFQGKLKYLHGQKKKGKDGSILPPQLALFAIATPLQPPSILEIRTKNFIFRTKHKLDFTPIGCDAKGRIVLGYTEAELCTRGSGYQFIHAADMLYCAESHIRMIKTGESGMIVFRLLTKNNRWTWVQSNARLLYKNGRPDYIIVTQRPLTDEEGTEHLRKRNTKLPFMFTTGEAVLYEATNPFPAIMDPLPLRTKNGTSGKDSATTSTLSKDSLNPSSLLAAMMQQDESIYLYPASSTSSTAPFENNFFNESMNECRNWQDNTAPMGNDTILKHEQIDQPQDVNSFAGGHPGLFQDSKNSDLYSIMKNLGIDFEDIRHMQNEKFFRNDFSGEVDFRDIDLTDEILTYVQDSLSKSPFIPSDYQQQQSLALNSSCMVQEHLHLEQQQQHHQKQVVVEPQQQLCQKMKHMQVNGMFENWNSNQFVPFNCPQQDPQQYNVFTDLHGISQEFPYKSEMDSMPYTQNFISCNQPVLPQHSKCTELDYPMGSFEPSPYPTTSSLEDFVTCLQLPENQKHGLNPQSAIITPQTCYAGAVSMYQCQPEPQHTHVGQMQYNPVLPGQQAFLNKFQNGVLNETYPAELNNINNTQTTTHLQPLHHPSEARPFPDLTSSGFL
The depositor's hits bear a star; . = no result given.

SMILES	hgDAF12 agonist	hcDAF-12 act	DAX1 inh-1	ssDAF-12 act	DAX1 inh-2	AHR act
Cc1ccc(Nc2ncc3c(n2)CC(C)(C)CC3=O)cc1	12.6*	3.3	6.0*	0.1	3.6	25.1
O=C(c1ccccc1)c1cccc[n+]1[O-]	0.2	-1.3	6.2*	-1.4	-0.1	-0.4
NC(=O)c1nsc(C(=O)N(c2ccc(F)cc2)C(C(=O)NCC2CCCO2)c2c[nH]c3ccccc23)c1N (configuration not stated)	-2.7	-1.7	-0.4	-0.6	-0.4	74.1*
CCc1cc2c(=O)c(-c3cnn(-c4ccccc4)c3)c(C)oc2cc1OCC(=O)Nc1cccc(C)c1	-1.7	-0.5	0.7	-1.1	-0.5	1.9
CCSc1nnc(NC(=O)C2CCCCC2)s1	5.2	0.6	4.7*	-0.1	1.0	20.3
O=C(NCCc1ccccc1)c1nc(-c2cccs2)no1	10.8*	2.4	-0.7	0.2	0.5	12.9
CCCCN1CC(COCc2ccccc2)Oc2cccc(Sc3ccc(OC)c(OC)c3)c2S1(=O)=O (configuration not stated)	3.1	1.4	.	-1.3	4.2*	.
O=C(O)/C=C/C(=O)Nc1ccc2c(c1)C(=O)c1ccccc1C2=O	12.6*	5.3	0.3	-0.5	2.1	44.1
Cc1cccc(NC(=O)c2ccc3nccnc3c2)n1	3.3	0.4	1.5	-0.9	0.7	48.4*
COc1ccc(-c2nnc(SCC(=O)N3CCN(c4ccccc4)CC3)o2)cc1OC	1.1	-0.2	6.2*	-1.4	-0.4	3.3
Cn1ncc2c(NCCO)nc(Cl)nc21	-1.7	-1.9	1.4	1.5*	0.3	.
COc1ccccc1C(=O)NCCCNc1ccc([N+](=O)[O-])cc1	-0.6	-0.9	2.8	-0.7	0.0	-2.9
Cc1cc(C)n(CC(C)NC(=O)c2cc(COc3c(F)cccc3F)on2)n1 (configuration not stated)	0.6	0.5	-1.7	-1.8	-2.0	3.8
Cc1cc2c(nc1C)CCCN2Cc1ccc(Br)cc1	1.0	3.4	.	-0.4	-0.9	.
N#Cc1nc(Cc2cccc3ccccc23)oc1NCCCN1CCOCC1	-0.8	1.2	-1.1	-1.4	-0.5	4.0
Cc1cccc(NC(=O)Nc2ccc3c(c2)CCC3)c1	5.8	0.5	1.2	-1.1	4.1*	1.6
CCN(CC)CCn1c2ccccc2c2cnc(N)c(C#N)c21	8.0	2.6	2.9	0.3	3.9*	5.8
CC(NC(=O)/C(C#N)=C/c1cccs1)c1ccccc1 (configuration not stated)	-1.9	-1.0	-1.6	-2.1	-2.1	3.6
CCN(CC)N=Nc1[nH]nc2nc(C)cc(C)c12	-1.5	-1.1	0.8	-1.0	0.3	42.8
COC(=O)c1ccc(NC(=O)Nc2ccc3c(c2)nc(C)n3C)cc1	2.5	-3.2	-0.3	-1.3	-1.1	-5.7
COc1cc2c(cc1NC(=O)COC(=O)[C@@H](NC(=O)c1ccccc1)C(C)C)oc1ccccc12	-0.8	-1.0	-0.6	-0.9	-0.7	49.5*
CCOC(=O)N1CCN(C(=O)CSc2nc3c([nH]c4ccccc43)c(=O)n2CCOC)CC1	-2.1	2.4	-0.5	0.6	-1.2	30.5
CC(C)c1c(C(=O)N/N=C/c2ccco2)nnn1-c1nonc1N	-0.7	-1.4	0.7	-1.2	-0.1	-1.2
Nc1nc2ccccc2n1C(=O)c1ccc(F)cc1	10.0	5.5	-2.5	-0.2	3.9*	28.5
O=C(O)CSC1CC(=O)N(c2cccc(Cl)c2)C1=O (configuration not stated)	-0.6	-1.2	-1.4	-1.1	-0.4	1.5
SMILES	hgDAF12 agonist	hcDAF-12 act	DAX1 inh-1	ssDAF-12 act	DAX1 inh-2	AHR act
Cc1ccc(OC(=O)c2cccc(S(=O)(=O)N3CCCC3)c2)c(-n2nc3ccccc3n2)c1	11.3*	0.8	3.9	-0.8	1.6	37.7
Cc1nc2cc(NC(=O)NCc3ccc4c(c3)OCO4)ccc2o1	2.9	-1.7	1.3	-1.5	0.1	-1.7
O=C(N/N=C/c1ccc(N2CCOCC2)cc1)c1ccc(O)cc1	0.2	-1.1	1.3	-1.5	0.7	11.7
COC(=O)C1C(=O)c2c([nH]c(C(=O)OCC3CCCO3)c2C)CC1C (configuration not stated)	7.3	3.8	5.8*	-0.1	3.3	14.9
COc1cc2c(c(OC)c1OC)-c1ccc(NCc3ccccc3)c(=O)cc1C(NC(C)=O)CC2 (configuration not stated)	-5.0	-0.4	-0.1	-1.2	4.0*	.
CCc1ccc(NC(=O)Nc2ccc3c(c2)CCC3)cc1	3.5	-0.2	0.4	-0.9	3.7*	4.3
O=C(NC1CCOc2ccccc21)c1ccccn1 (configuration not stated)	1.6	5.8*	-0.1	0.3	0.0	3.3
O=C(Nc1ccccc1)c1ccccc1NC(=O)c1ccccc1C(=O)O	3.4	0.7	.	-1.5	0.8	-0.5
CCC1(c2ccc(F)cc2)NC(=O)N(CC(=O)Nc2ccccc2C)C1=O (configuration not stated)	3.7	-1.7	-0.5	-1.2	0.0	0.9
CC(C)NC(=O)C1C(c2ccc(C(F)(F)F)cc2)=Nc2ccccc2N1C(=O)c1ccccc1 (configuration not stated)	6.0	4.0	.	1.5*	2.9	.
CC(=O)c1ccc(OCC(O)CN2CCC(C)CC2)cc1 (configuration not stated)	5.5	-1.5	-1.6	-0.8	0.1	11.8
Cc1nc(SCC(=O)N2CCC(Cc3ccccc3)CC2)[nH]c(=O)c1C	1.6	-0.9	-0.8	-0.4	0.4	-0.3
COc1ccccc1NC(=O)c1cc2ccccc2nc1C	-0.7	-1.7	-0.3	-1.6	-0.2	57.4*
N#C/C(=C/c1ccc(Br)s1)C(=O)NCCc1c[nH]c2ccccc12	-1.5	6.0*	0.0	0.2	-0.4	35.3
O=C(Cn1ncc(Cl)c(Cl)c1=O)c1ccc(Cl)cc1	-1.4	0.1	-0.7	-0.3	-0.7	2.4
O=C(Nc1ccc2c(c1)OCO2)c1ccc2nc[nH]c2c1	4.0	0.5	1.7	-1.2	1.3	61.7*
Cc1ccc(C(=O)NNC(=O)C2CC2)cc1Br	-1.0	-1.8	-0.2	-0.9	1.3	-11.2
O=C(Nc1ccccc1)N(CCN1CCOCC1)Cc1cccc(Cl)c1	-2.2	1.6	-1.8	-1.9	-0.1	0.5
COc1cc(NC(=O)c2cccc(Cl)c2)c(OC)cc1NC(=O)CN1CCCCC1	-2.0	-1.3	-1.4	-2.2	-0.3	70.6*
COc1ccc(C2c3ccsc3CCN2C(=O)C(C)(C)C)cc1 (configuration not stated)	-0.5	-0.9	2.4	-1.2	0.0	-2.5
CCOC(=O)NC(Nc1cc(C)on1)(C(F)(F)F)C(F)(F)F	-1.0	0.6	-0.2	-1.3	0.2	3.8
Nc1nc(-c2cccnc2)nc(N2CCCCC2)n1	0.9	0.5	0.2	-1.1	-0.3	21.3
O=C(Nc1ccccc1C(F)(F)F)c1cc2ccccc2o1	13.1*	4.2	5.2*	0.5	3.4	2.7
CN(C(=O)CSc1nnc(-c2ccncc2)n1-c1ccccc1)C1CCS(=O)(=O)C1 (configuration not stated)	4.2	-0.5	3.0	-1.2	0.5	1.0
